Screens deposited in PubChem by National Center for Advancing Translational Sciences (NCATS).
Most compounds without a hit are left out; they make up all but 9.2% or so of the library.
FLuc counter = inhibits or activates purified firefly luciferase, miR-21 counter-screen; Potency, µM (titrated, usually from 57.5 µM), for the others: at the highest dose activity change, negative = inhibition, hits mostly inhibitors; AID 588342; actives 6.9% (n = 360,000); purified FLuc, Km substrates, luminescence inhibition; P08659;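 also: plate controls were vehicle for no effect and reference inhibitor for full effect; nearly all actives have a fitted effect of over 55% in size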
Target sequence (P08659 whole entry, looked up): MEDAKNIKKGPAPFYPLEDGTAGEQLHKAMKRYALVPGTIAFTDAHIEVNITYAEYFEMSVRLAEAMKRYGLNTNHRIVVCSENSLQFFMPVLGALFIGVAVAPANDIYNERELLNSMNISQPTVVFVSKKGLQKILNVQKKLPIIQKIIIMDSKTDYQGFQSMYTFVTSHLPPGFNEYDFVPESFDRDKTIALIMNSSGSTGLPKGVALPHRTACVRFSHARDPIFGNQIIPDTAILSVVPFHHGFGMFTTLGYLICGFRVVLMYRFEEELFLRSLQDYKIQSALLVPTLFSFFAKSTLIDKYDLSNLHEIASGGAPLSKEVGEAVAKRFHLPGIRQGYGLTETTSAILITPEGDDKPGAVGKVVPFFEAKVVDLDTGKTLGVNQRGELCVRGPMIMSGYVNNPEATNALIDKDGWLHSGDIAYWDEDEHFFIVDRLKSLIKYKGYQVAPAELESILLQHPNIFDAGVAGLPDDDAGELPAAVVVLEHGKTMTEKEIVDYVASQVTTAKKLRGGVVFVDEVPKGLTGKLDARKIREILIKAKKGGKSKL
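Biochemical qHTS of compounds, final roughly 60 µM downward over six points, against 10 nM purified firefly luciferase using Km concentrations of substrates (10 uM D-luciferin, 10 uM ATP) in Tris acetate pH 7.5 buffer; luminescence output.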
NPC1 promoter act = activates the NPC1 promoter. Huh7 NPC1 promoter luciferase reporter, 24 h. Potency, µM (highest dose often 9.22 µM), inactives show top-dose activation, usual class: activators. actives 2.4% (n = 320,000); also: % of control where 0% means no effect; nearly all actives have a fitted effect of over 60% in size
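Quantitative HTS used a cell-based reporter: Huh7 cells stably bearing the NPC1 promoter upstream of luciferase were treated with compounds for 24 h, and promoter activation was read as luminescence.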
SMN2 splice up = increases expression of the SMN2 splice variant; Potency, µM (series often up to 46.1 µM), without a hit: at the top dose activity change, positive = activation, hits mostly activators; HEK293 SMN2-luciferase splicing reporter, luminescence, 30-36 h; actives 2.8% (n = 210,000); also: % of control where 0% means no effect; nearly all actives have a fitted effect of over 55% in size
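qHTS luciferase splicing reporter: luminescence rises when SMN2 exon 7 is included in transfected HEK293 cells. Compound exposure lasted 30-36 h at 37C, with 4.5 mM final sodium butyrate as control, followed by a ONE-Glo read.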
Rab9 prom act = Rab9 promoter activation; Huh7 Rab9 promoter-luciferase reporter, luminescence, 24 h; Potency, µM (titrated, usually from 9.22 µM), for the others: top-dose activation, negative = inhibition, hits mostly activators; actives 2.8% (n = 320,000); also: % of control where 0% means no effect; nearly all actives have a fitted effect of over 60% in size
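Stable Rab9-luc Huh7, 1500 cells/well, 2 h settle; cmpd in DMSO, 24 h, 37 °C/5% CO2; luciferase reagent 10 min RT; luminescence.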
ELG1 genotoxic = induces genotoxicity in HEK293T cells with luciferase-tagged ELG1. HEK293T ELG1-luciferase reporter, luminescence, 16 h. Potency, µM (top dose mostly 46 µM), inactives show at the top dose activity change, positive = activation, most hits filed as activators. actives 1.3% (n = 330,000). AID 504466; also: % of control where 0% means no effect; nearly all actives have a fitted effect of over 60% in size
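Reporter readout depends on ELG1 protein level, which increases with genetic stress. After 16 hr compound exposure at 37 °C, luciferase activity was quantified using ONE-Glo.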
ELG1 repair inh = ELG1-dependent DNA repair inhibition; HEK293T ELG1-luciferase reporter, luminescence, 16 h; DNA damage induced by 5-fluorouridine; Potency, µM (series often up to 46.1 µM), inactives show top-dose activity change, negative = inhibition, most hits filed as inhibitors; actives 2.3% (n = 330,000); AID 504467; also: % is scaled to controls: 0 for no effect and ±100 for the full control effect; nearly all actives have a fitted effect of over 55% in size
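In this reporter screen, reduction of luminescence relative to DMSO vehicle indicated activity. Compounds and 5-fluorouridine were added together to 2,000 cells per well, incubated for 16 hr at 37 °C, then developed with ONE-Glo.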
Active calls of the source: *; [ ] = dose if it differs, or a comment. Calls follow the shape of the dose curve; as a rule, active = well fitted curve in the direction sought with a large enough effect; inconclusive = small, poorly fitted or top-dose-only effect, or another doubt; inactive = no such curve, though single readings can be large; an effect the other way counts as inactive or inconclusive. Potency is read from the fitted curve at half-maximal effect.

For COc1ccc(-c2coc3cc(OC(=O)N4CCOCC4)ccc3c2=O)cc1 the results were FLuc counter 24µM*, NPC1 promoter act 23%, Rab9 prom act inconclusive, ELG1 genotoxic -7% and ELG1 repair inh inconclusive.
CC(c1nccs1)N(C)C(=O)c1cn(Cc2cccc3ccccc23)nn1 (configuration not stated) was read as FLuc counter inconclusive, NPC1 promoter act inconclusive, Rab9 prom act inconclusive, ELG1 genotoxic 14% and ELG1 repair inh inconclusive.
`CCN(CC)C(=O)c1ccc(NC(=O)c2cccc(F)c2)cc1` gave FLuc counter 15µM*, NPC1 promoter act 20%, SMN2 splice up 0%, Rab9 prom act 18%, ELG1 genotoxic inconclusive and ELG1 repair inh inconclusive.
CC1CCN(CC(=O)c2ccccc2Cl)CC1 was read as FLuc counter 11µM*, NPC1 promoter act 23%, SMN2 splice up inconclusive, Rab9 prom act inconclusive, ELG1 genotoxic inconclusive and ELG1 repair inh inconclusive.
`COC(=O)c1cn(CCOc2ccccc2)c2ccccc12` gave FLuc counter inconclusive, NPC1 promoter act 22%, SMN2 splice up 23%, Rab9 prom act 2%, ELG1 genotoxic 21µM* and ELG1 repair inh inconclusive.
Screening CCC(=O)c1ccc(OC(=O)N(C)c2ccccc2)cc1 returned FLuc counter inconclusive, NPC1 promoter act 2.8µM*, SMN2 splice up 11µM*, Rab9 prom act 2.2µM*, ELG1 genotoxic 15µM* and ELG1 repair inh inconclusive.
COc1ccccc1N(CC(=O)NC1CCCC1)C(=O)c1cnn(C(C)C)c1 was read as FLuc counter 15µM*, NPC1 promoter act inconclusive, SMN2 splice up inconclusive, Rab9 prom act inconclusive, ELG1 genotoxic 11% and ELG1 repair inh inconclusive.
Screening CCC(Cl)[N+](=O)[O-] (configuration not stated) returned SMN2 splice up 6%.
C[As+](C)(c1ccc(Br)c([N+](=O)[O-])c1)c1ccc(Br)c([N+](=O)[O-])c1.O=[N+]([O-])O was read as SMN2 splice up -1%[9.22 µM].
O=C1/C(=C/c2ccc3c(c2)OCO3)N2CCC1CC2 was read as FLuc counter -11%, NPC1 promoter act 4%, SMN2 splice up 18%, Rab9 prom act 2%, ELG1 genotoxic 1% and ELG1 repair inh -6%.
`CCOc1ccc(C(=O)Nc2nnc(S(=O)(=O)N(C)Cc3ccco3)s2)cc1` gave FLuc counter 0%, NPC1 promoter act -2%, Rab9 prom act 3%, ELG1 genotoxic 0% and ELG1 repair inh inconclusive.
Screening C[C@@]12CC[C@H]3[C@@H](CC[C@H]4C[C@@H](O)CC[C@]43C)[C@H]1CC[C@@H]2C(=O)C[C@H](O)C(F)(F)F returned SMN2 splice up -9%[9.22 µM].
For COc1ccccc1OCCCn1cc(C=O)c2ccccc21 the results were FLuc counter inconclusive, NPC1 promoter act inconclusive, Rab9 prom act 0.5µM*, ELG1 genotoxic -1% and ELG1 repair inh inconclusive.
`CCNC(=O)O/N=C(\C)c1sc(-c2ccc(Cl)cc2)nc1C` gave FLuc counter 2.7µM*, NPC1 promoter act 1.4µM*, SMN2 splice up 29%, Rab9 prom act 3.5µM*, ELG1 genotoxic inconclusive and ELG1 repair inh inconclusive.
For O=[As](O)(O)c1ccc(N=Nc2ccc([As](=O)(O)O)cc2)cc1 the results were SMN2 splice up -8%[9.22 µM].
`COc1ccc(N=Cc2c(O)n(C)c(=O)n(C)c2=O)cc1` gave FLuc counter 13µM*, NPC1 promoter act 4%, Rab9 prom act 3%, ELG1 genotoxic 13% and ELG1 repair inh -6%.
`CC(=O)OC(C)(C)/C=C/C(=O)[C@](C)(O)[C@H]1[C@H](O)C[C@@]2(C)[C@@H]3CC=C4[C@H](C[C@H](O)C(=O)C4(C)C)[C@]3(C)C(=O)C[C@]12C` gave FLuc counter 10%, NPC1 promoter act -34%, SMN2 splice up -87%, Rab9 prom act -42%, ELG1 genotoxic -11% and ELG1 repair inh 5.2µM*.
Screening COc1cc(O)cc2c1C(=O)OC(C)CCCC(=O)CCC/C=C\2 (configuration not stated) returned FLuc counter -2%, NPC1 promoter act -1%, Rab9 prom act -9%, ELG1 genotoxic -19% and ELG1 repair inh -1%.
For CCOc1ccc2nc(NC(=O)c3cccn(Cc4ccccc4C)c3=O)sc2c1 the results were FLuc counter 15µM*.
Screening C[C@]1(O)CC[C@H]2[C@@H]3[C@@H](O)CC4=CC(=O)CC[C@@]4(C)[C@H]3CC[C@]21C returned SMN2 splice up -12%[9.22 µM].
Screening Cc1ccc(-c2nn3c(C)nnc3c3ccccc23)cc1S(=O)(=O)NCCO returned FLuc counter 0%, NPC1 promoter act -1%, SMN2 splice up inconclusive, Rab9 prom act 0%, ELG1 genotoxic inconclusive and ELG1 repair inh inconclusive.
`Clc1ccc(C(Cl)(Cl)Cl)cc1Cl` gave SMN2 splice up -2%.
Cc1cc(C=C2C(=O)N(C)C(=S)N(C)C2=O)c(C)n1-c1ccncc1 was read as FLuc counter 27µM*, NPC1 promoter act -3%, Rab9 prom act -6%, ELG1 genotoxic 8% and ELG1 repair inh 26%.
Screening CC(=O)OC(CC(=O)O)C[N+](C)(C)C (configuration not stated) returned FLuc counter 5%, NPC1 promoter act -2%, SMN2 splice up 13µM*, Rab9 prom act -7%, ELG1 genotoxic -6% and ELG1 repair inh 18µM*.
`N[C@H](Cc1c[nH]c2ccccc12)P(=O)(O)O` gave SMN2 splice up 1%[9.22 µM].
`Cc1ccc(NC(=O)CN2C(=O)CN=C(c3ccccc3)c3cc(Cl)ccc32)cc1` gave FLuc counter 10%, NPC1 promoter act 1%, SMN2 splice up -51%, Rab9 prom act -2%, ELG1 genotoxic -27% and ELG1 repair inh 7.3µM*.
CC1CN(CC(=O)c2ccccc2Cl)CC(C)O1 (configuration not stated) was read as FLuc counter -17%, NPC1 promoter act -1%, Rab9 prom act -4%[1.84 µM], ELG1 genotoxic 1% and ELG1 repair inh 17%.
For COc1ccccc1/C=C1\C(=O)NC(=S)N(c2ccccc2)C1=O the results were FLuc counter -8%, NPC1 promoter act -1%, Rab9 prom act 0%, ELG1 genotoxic 0% and ELG1 repair inh -2%.
C=CCCC#N was read as SMN2 splice up 1%.
